According to PubChem BioAssay (Tox21):
Inconclusive results are not listed. Activity calls are given as the source filed them. Unless noted, calls come from the whole dose curve; as a rule, active = well fitted curve in the direction sought with a large enough effect in the repeat runs; inconclusive = weak or mixed curves; inactive = no such curve, though single readings can be large; an effect the other way counts as inactive or inconclusive.

Assays:
[1] = qHTS assay for small molecules that induce genotoxicity in human embryonic kidney cells expressing luciferase-tagged ATAD5 (AID 651632); note: nearly all actives have a fitted effect of over 15% in size
Summary of the method: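 Luminescent reporter readout, HEK293T ATAD5-luc line: 16 hr drug exposure (37C, 5% CO2) followed by Amplite, 30 min RT.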

[2] = qHTS assay for small molecule agonists of the p53 signaling pathway - cell viability (AID 651633; calls by dose curve;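 note: p53RE-bla HCT reporter cells with a stable beta-lactamase p53 reporter; series mostly up to about 83 µM; nearly all actives have a fitted effect of over 30% in size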)
Summary of the method: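 p53RE-bla cells were treated with compound for 16 hours at 37 C. Cytotoxicity was then measured as CellTiter-Glo luminescence after 30 min at room temperature.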

[3] = qHTS assay for small molecules that induce genotoxicity in human embryonic kidney cells expressing luciferase-tagged ATAD5 - cell viability (AID 651634; calls by dose curve; note: nearly all actives have a fitted effect of over 25% in size)
Summary of the method: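 Viability read: CellTiter-Fluor fluorescence, 30 min at 37C. Cells: HEK293T, luciferase-tagged ATAD5. Exposure: 15.5 hr, 37C, 5% CO2, compound or DMSO vehicle.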

[4] = qHTS assay for small molecule disruptors of the mitochondrial membrane potential - cell viability (AID 720634; calls by dose curve;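 note: human HepG2 liver cancer cells; series mostly up to about 83 µM; nearly all actives have a fitted effect of over 20% in size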)
Summary of the method: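 HepG2, 1 hr compound, 37 C. ATP luminescence via CellTiter-Glo, 30 min RT, same well as m-MPI.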

[5] = qHTS assay to test for compound auto fluorescence at 590 nm (red) in HepG2 cells (AID 720674)
Summary of the method: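 Fluorescence at 590 nm emission following 540 nm excitation was recorded from HepG2 wells one hour after compound transfer, with DMSO-only wells as vehicle and Rose Bengal sodium equivalency as the scale.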

[6] = qHTS assay to test for compound auto fluorescence at 535 nm (green) in HepG2 cells (AID 720675)
[7] = qHTS assay to test for compound auto fluorescence at 460 nm (blue) in HEK293 cells (AID 720678)
Summary of the method: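 Triamterene serves as the blue fluorophore standard. Compound signal at 405/460 nm is read in HEK293 wells (2,000 cells, 10% dialyzed FBS) after overnight treatment at 37C.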

[8] = qHTS assay to test for compound auto fluorescence at 590 nm (red) in HEK293 cells (AID 720679)
Summary of the method: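 We plated HEK293 cells in 10% dialyzed FBS medium, let them adhere for 4-5 hr, then added 23 nL compound. Overnight at 37C and 5% CO2 preceded fluorescence measurement at 540/590nm.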

[9] = qHTS assay for small molecule disruptors of the mitochondrial membrane potential (AID 720635)
Summary of the method: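 HepG2 cells exposed to compound 1 hr at 37C, then Mito-MPS dye 30 min. Ratio read of aggregate (540/590 nm) versus monomer (490/535 nm) fluorescence.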

Measured: Potency

Cc1c(Cl)cccc1Cl
inactive: [1] | [2] | [3] | [4] | [5] | [6] | [7] | [8]

C=CCSSCCC
inactive: [1] | [2] | [3] | [9] | [5] | [6] | [7] | [8]

ONc1ccccc1
inactive: [1] | [2] | [3] | [4] | [6] | [7] | [8]

OC1OCCOC1O (stereo not given)
inactive: [1] | [2] | [3] | [4] | [5] | [6] | [7] | [8]

CO[Si](CCCn1c(=O)n(CCC[Si](OC)(OC)OC)c(=O)n(CCC[Si](OC)(OC)OC)c1=O)(OC)OC
inactive: [1] | [2] | [3] | [9] | [5] | [6] | [7] | [8]

Cc1ccc(C(=O)O)cc1[N+](=O)[O-]
inactive: [1] | [2] | [3] | [9] | [5] | [6] | [7] | [8]

COC(C)(OC)OC
inactive: [1] | [2] | [3] | [4] | [6] | [7] | [8]

NCCOCCN
inactive: [1] | [2] | [3] | [4] | [5] | [6] | [7] | [8]

CCCCOC(=O)[C@H](C)O
inactive: [1] | [2] | [3] | [4] | [6] | [7] | [8]

CCCCCCCCCCCCCBr
inactive: [1] | [2] | [3] | [4] | [5] | [6] | [7] | [8]

C/C=C(\C)C(C)=O
inactive: [1] | [2] | [3] | [4] | [5] | [6] | [7] | [8]

O=C=NCC1CCCC(CN=C=O)C1 (stereo not given)
inactive: [1] | [2] | [3] | [5] | [6] | [7] | [8]

CC(=O)CCC1=C(C)CCCC1(C)C
inactive: [1] | [2] | [3] | [9] | [5] | [6] | [7] | [8]

CN1C[C@@H]2C[C@H]1CN2c1cc2c(cc1F)c(=O)c(C(=O)O)cn2C1CC1
inactive: [1] | [2] | [3] | [5] | [6] | [7] | [8]

CCCCOCCOC(=O)COc1ccc(Cl)cc1Cl
inactive: [1] | [2] | [3] | [4] | [5] | [6] | [7] | [8]
